# Measurements from article PMC10812921, “Transcriptional Coactivator BOB1 (OBF1, OCA-B) Modulates the Specificity of DNA Recognition by the POU-Domain Factors OCT1 and OCT2 in a Monomeric Configuration”.
# Target: POU1 (OCT1 POU domain) (human, UniProt P14859 260-458)
# Test: EMSA-SELEX-seq; no BOB1; 20 mM Tris-HCl pH 7.6, 140 mM NaCl, 10% glycerol, 0.5 mM EDTA, 0.05% Triton X-100, 0.1 mg/mL BSA, 0.1 mg/mL poly(dI-dC), 5 mM DTT, room temperature, 20 min; high values mean tight binding
# Settings: protein: recombinant; dsDNA, one strand shown
# Outline: (§1)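 After expression in E. coli BL21, tagged POU-domain proteins were purified under denaturing conditions and then renatured. Each binding reaction held 30 ng protein and 300 ng of a PCR-amplified double-stranded random 35-nt library in 20 μL Tris–HCl pH 7.6 binding buffer, with or without 28 ng coactivator protein, for 20 min at RT. Bands holding complexes were cut from native 6% PAGE, eluted and PCR-amplified across four rounds, and the output was Illumina-sequenced. The value given for binding preference is the share, in percent, of sequenced 8-mers fitting a motif pattern.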
# Chain of POU1 (OCT1 POU domain) (P14859 260-458): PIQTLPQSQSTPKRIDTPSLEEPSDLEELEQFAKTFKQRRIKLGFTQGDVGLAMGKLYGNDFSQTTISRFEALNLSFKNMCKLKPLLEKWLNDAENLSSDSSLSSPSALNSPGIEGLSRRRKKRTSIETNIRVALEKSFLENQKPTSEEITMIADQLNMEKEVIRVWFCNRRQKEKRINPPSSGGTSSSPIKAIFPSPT
row,Sequence,binding signal
1,ACGAAAAC,0.0256 % of ANNNNAAN 8-mers
2,AGAAAAAT,0.0946 % of ANNNNAAN 8-mers
3,AAGGCAAA,0.222 % of ANNNNAAN 8-mers
4,AGGGGAAC,0.0416 % of ANNNNAAN 8-mers
5,AAAAGAAT,0.0858 % of ANNNNAAN 8-mers
6,ACATGAAT,0.151 % of ANNNNAAN 8-mers
7,ATTCAAAA,0.365 % of ANNNNAAN 8-mers
8,AAAGCAAC,0.0256 % of ANNNNAAN 8-mers
9,AAAATAAC,0.0782 % of ANNNNAAN 8-mers
10,ATTCTAAA,0.0946 % of ANNNNAAN 8-mers
11,AGTAGAAC,0.0271 % of ANNNNAAN 8-mers
12,AATTGAAC,0.0492 % of ANNNNAAN 8-mers
13,ACCCAAAA,0.0214 % of ANNNNAAN 8-mers
14,ACGGTAAA,0.0389 % of ANNNNAAN 8-mers
15,ACAGGAAG,0.0343 % of ANNNNAAN 8-mers
16,AGGCAAAA,0.236 % of ANNNNAAN 8-mers
17,AGATGAAT,0.119 % of ANNNNAAN 8-mers
18,ACCTCAAA,0.0149 % of ANNNNAAN 8-mers
19,ACCTTAAG,0.0198 % of ANNNNAAN 8-mers
20,ATCGTAAA,0.0553 % of ANNNNAAN 8-mers

row,Sequence,binding signal
1,AATCAAAT,0.295 % of ANNNNAAN 8-mers
2,AGTTGAAG,0.0355 % of ANNNNAAN 8-mers
3,ATGATAAG,0.0843 % of ANNNNAAN 8-mers
4,ACAAGAAT,0.0454 % of ANNNNAAN 8-mers
5,ACCTGAAA,0.0183 % of ANNNNAAN 8-mers
6,AGGTCAAT,0.0557 % of ANNNNAAN 8-mers
7,AGTATAAA,0.0744 % of ANNNNAAN 8-mers
8,ACGGCAAA,0.0328 % of ANNNNAAN 8-mers
9,AACGAAAC,0.0225 % of ANNNNAAN 8-mers
10,AGAATAAG,0.0686 % of ANNNNAAN 8-mers
11,ATAAGAAG,0.0614 % of ANNNNAAN 8-mers
12,ACAGTAAG,0.0328 % of ANNNNAAN 8-mers
13,ACTGTAAG,0.0225 % of ANNNNAAN 8-mers
14,AAGCAAAT,0.378 % of ANNNNAAN 8-mers
15,AGTGGAAC,0.0267 % of ANNNNAAN 8-mers
16,AGCCAAAT,0.0858 % of ANNNNAAN 8-mers
17,AGTTGAAT,0.0927 % of ANNNNAAN 8-mers
18,ATTTTAAA,0.198 % of ANNNNAAN 8-mers
19,ATCGAAAA,0.0511 % of ANNNNAAN 8-mers
20,ATGGCAAC,0.0263 % of ANNNNAAN 8-mers

# Target: T1, POU2 (OCT2 POU domain) (human, UniProt P09086 175-386)
# T1 sequence: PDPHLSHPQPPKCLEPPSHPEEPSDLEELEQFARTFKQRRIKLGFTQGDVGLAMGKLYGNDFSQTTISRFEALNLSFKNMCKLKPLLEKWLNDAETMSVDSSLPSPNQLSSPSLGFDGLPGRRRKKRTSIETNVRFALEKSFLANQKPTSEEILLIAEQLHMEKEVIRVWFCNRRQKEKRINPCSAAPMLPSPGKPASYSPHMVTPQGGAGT
# Test: as above
# Settings: protein: recombinant; dsDNA, one strand shown
# Outline: as §1
row,Sequence,binding signal
1,ACGAAAAC,0.0259 % of ANNNNAAN 8-mers
2,AGAAAAAT,0.0886 % of ANNNNAAN 8-mers
3,AAGGCAAA,0.117 % of ANNNNAAN 8-mers
4,AGGGGAAC,0.0414 % of ANNNNAAN 8-mers
5,AAAAGAAT,0.088 % of ANNNNAAN 8-mers
6,ACATGAAT,0.179 % of ANNNNAAN 8-mers
7,ATTCAAAA,0.277 % of ANNNNAAN 8-mers
8,AAAGCAAC,0.0259 % of ANNNNAAN 8-mers
9,AAAATAAC,0.0696 % of ANNNNAAN 8-mers
10,ATTCTAAA,0.123 % of ANNNNAAN 8-mers
11,AGTAGAAC,0.0242 % of ANNNNAAN 8-mers
12,AATTGAAC,0.0575 % of ANNNNAAN 8-mers
13,ACCCAAAA,0.015 % of ANNNNAAN 8-mers
14,ACGGTAAA,0.0524 % of ANNNNAAN 8-mers
15,ACAGGAAG,0.038 % of ANNNNAAN 8-mers
16,AGGCAAAA,0.136 % of ANNNNAAN 8-mers
17,AGATGAAT,0.171 % of ANNNNAAN 8-mers
18,ACCTCAAA,0.0155 % of ANNNNAAN 8-mers
19,ACCTTAAG,0.0219 % of ANNNNAAN 8-mers
20,ATCGTAAA,0.0552 % of ANNNNAAN 8-mers

row,Sequence,binding signal
1,AATCAAAT,0.212 % of ANNNNAAN 8-mers
2,AGTTGAAG,0.0316 % of ANNNNAAN 8-mers
3,ATGATAAG,0.0984 % of ANNNNAAN 8-mers
4,ACAAGAAT,0.0518 % of ANNNNAAN 8-mers
5,ACCTGAAA,0.0247 % of ANNNNAAN 8-mers
6,AGGTCAAT,0.0662 % of ANNNNAAN 8-mers
7,AGTATAAA,0.08 % of ANNNNAAN 8-mers
8,ACGGCAAA,0.0305 % of ANNNNAAN 8-mers
9,AACGAAAC,0.027 % of ANNNNAAN 8-mers
10,AGAATAAG,0.101 % of ANNNNAAN 8-mers
11,ATAAGAAG,0.0771 % of ANNNNAAN 8-mers
12,ACAGTAAG,0.0253 % of ANNNNAAN 8-mers
13,ACTGTAAG,0.027 % of ANNNNAAN 8-mers
14,AAGCAAAT,0.27 % of ANNNNAAN 8-mers
15,AGTGGAAC,0.0207 % of ANNNNAAN 8-mers
16,AGCCAAAT,0.0702 % of ANNNNAAN 8-mers
17,AGTTGAAT,0.119 % of ANNNNAAN 8-mers
18,ATTTTAAA,0.204 % of ANNNNAAN 8-mers
19,ATCGAAAA,0.0564 % of ANNNNAAN 8-mers
20,ATGGCAAC,0.0219 % of ANNNNAAN 8-mers
